Compound activity deposited in PubChem BioAssay by National Center for Advancing Translational Sciences (NCATS).
Only some compounds are listed: those with a hit (about 17% of all), similar ones and a draw of the others.
TDP1 cell CPT = DT40-hTDP1 cell growth loss with CPT; hit rate 12% among 420,000; AID 686979; Potency, µM (titrated, usually from 46.2 µM), hits mostly inhibitors; chicken DT40 Tdp1-/-;hTDP1 cells + 20 nM CPT, ATP luminescence, 48 h; further: nearly all actives have a fitted effect of over 55% in size
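Chicken DT40 Tdp1-/- cells complemented with human TDP1, 400 cells/well, exposed to compounds plus 20 nM camptothecin for at least 48 h at 37 C; viability read as ATP content by CellTiter-Glo luminescence.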
HepG2 tox = counter-screen for TGF-b inhibitors: cytotoxicity in HepG2 cells; HepG2 CAGA-GFP viability, ATP luminescence, 18 h; Potency, µM (highest dose often 46.1 µM), most hits filed as cytotoxic; hit rate 0.76% among 410,000
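HepG2 CAGA-GFP cells (1000/well, DMEM with 1% FBS) received compound, then TGF-beta at 500 pg/mL final, and were incubated 18 hours at 37 degrees C. Viability was read by CellTiter-Glo luminescence. Media-only wells were set as complete cell-killing and DMSO as no toxicity.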
ATXN2 expr inh = inhibitors of ATXN2 expression; HEK-293 ATXN2-luciferase reporter, luminescence, 24 h; Potency, µM (top dose mostly 57 µM), most hits filed as inhibitors; hit rate 0.72% among 360,000; AID 1745845; further: nearly all actives have a fitted effect of over 55% in size
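qHTS (up to 57 uM final) was run with 24 h compound exposure of reporter cells at 37 °C. Each well was multiplexed: SteadyGlo luminescence measured ATXN2-luciferase expression after a fluorogenic Gly-Phe-AFC viability readout (25 uM final).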
TGFb SMAD3 inh = blocks TGF-b signaling; HepG2 CAGA-GFP TGF-b/SMAD3 reporter, GFP fluorescence, 18 h; TGF-beta stimulated, 500 pg/mL final; hit rate 1.2% among 410,000; AID 588855; Potency, µM (doses to about 46.1 µM), actives largely listed as inhibitors; further: nearly all actives have a fitted effect of over 65% in size
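HEPG2 CAGA-GFP, 1000 cells/well; 2 h settle, 37 C; cpd via pin tool; TGF-b 500 pg/mL final; 18 h, 37 C; GFP imaging ex488/em500-530; %Activity normalised to -TGF-b and +DMSO controls; CRC fit, curve class.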
ATXN viability = reduces viability in counter-screen for ATXN expression inhibitors. hit rate 0.49% among 400,000. Potency, µM (doses to about 56.7 µM), actives largely listed as cytotoxic. AID 651635. S2 cells (HEK-293 line with an ATXN2-luciferase reporter) viability, CellTiter-Fluor protease fluorescence, 24 h; further: nearly all actives have a fitted effect of over 40% in size
DT40 TDP1 no CPT = qHTS for Inhibitors of human tyrosyl-DNA phosphodiesterase 1 (TDP1): qHTS in cells in absence of CPT; Potency, µM (highest dose often 46.2 µM), usual class: inhibitors; hit rate 15% among 420,000; DT40 Tdp1-/- hTDP1 cells, no CPT, ATP luminescence, 48 h; AID 686978, 2013; further: nearly all actives have a fitted effect of over 55% in size
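Luminescent ATP content (CellTiter-Glo) served as the growth readout. Knockout chicken DT40 cells expressing human TDP1 were exposed to compounds without camptothecin for a minimum 48 hr at 37 °C.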
A number is an active result; 0 = inactive; ? = inconclusive; - = no result given; [ ] = another dose, or the depositor's remark. The call rests on the fitted dose curve; in most records, active means well fitted curve in the direction sought with a large enough effect; inconclusive means small, poorly fitted or top-dose-only effect, or another doubt; inactive means no such curve, though single readings can be large; an effect the other way counts as inactive or inconclusive.

SMILES | TDP1 cell CPT | HepG2 tox | ATXN2 expr inh | TGFb SMAD3 inh | ATXN viability | DT40 TDP1 no CPT
COc1cccc(OCCn2cc(C(C)=O)c3ccccc32)c1 | 12µM | 0 | 0 | 0 | 0 | 18µM
COc1cc(C(O)c2nc(-c3csc4ccccc34)cs2)ccc1F (stereo unspecified) | ? | 0 | 0 | ? | 0 | 18µM
Cc1cc(C(=O)COC(=O)c2ccc(O)cc2)c(C)n1CC1CCCO1 (stereo unspecified) | 0 | 0 | 0 | 0 | ? | 0
Cc1cccc(NC(=O)c2ccc(C(=O)c3ccccc3)o2)c1 | ? | 0 | 0 | 0 | 0 | ?
Cc1ccc(NS(=O)(=O)c2ccc3c(c2)NC(=O)CO3)cc1C | ? | 0 | - | 0 | 0 | ?
COc1ccc(C(=O)c2[nH]c(N)c(C(=O)NCCc3c[nH]c4ccccc34)c2-c2ccc(Br)cc2)cc1 | ? | - | 0 | - | 0 | 20.6µM
CCOC(=O)c1ccc(OCC2c3cc(OC)c(OC)cc3CCN2C(=O)Cc2ccc(F)cc2)cc1 (stereo unspecified) | 23.1µM | 0 | 0 | 0 | 0 | 18.4µM
O=C(NC1CCCCC1)N1CCN(C(c2ccccc2)c2ccccc2)CC1 | 10.3µM | 0 | ? | 0 | 0 | 16.4µM
Cc1ccc(NC(=O)c2ccc(CNS(=O)(=O)c3ccc4c(c3)C(C)(C)C(=O)N4C)cc2)cc1F | 16.4µM | 0 | - | 0 | - | 14.6µM
CC(=O)Nc1ccc(-c2ccc(NC(C)=O)cc2)cc1 | 0 | 0 | 0[11.3 µM] | 0 | 0 | 0
COc1ccc(CN2CCN(C(=O)c3cc(-c4cccnc4)nc4ccc(Cl)cc34)CC2)c(OC)c1OC | ? | 0 | 0 | ? | 0 | 20.6µM
CCCCCCN1CCN(C2CN(Cc3ccc(F)cc3)S(=O)(=O)C2)CC1 (stereo unspecified) | ? | 0 | 0 | ? | ? | ?
CCc1ccc(NC(=O)Cn2c3[n+](c4c(F)c(F)ccc42)CCCCC3)cc1 | 2.6µM | 0 | 0 | 0 | 0 | 5.8µM
COC(=O)c1ccc2nc(-c3cccc(Br)c3)c(Cc3ccccc3OC)n2c1 | ? | - | 0 | - | 0 | 21µM
CC(Nc1ccc(Cl)cc1)c1cc(Cl)ccc1O (stereo unspecified) | ? | 0 | 0 | ? | 0 | 18.4µM
C#CCOCCOCCOCCNc1nc(N2CCN(C(=O)CCCCCCCCCCNC(=O)[C@@H](CCSC)n3cc(CCO)nn3)CC2)nc(N2CCN(C(=O)CCCCCCCCCCNC(=O)[C@H]([C@@H](C)CC)n3cc(CCCCN=C(N)N)nn3)CC2)n1 | ? | 0 | ? | ? | 15.8µM | ?
C[C@H](CO)N1C[C@H](C)[C@@H](CN(C)Cc2ccc(C(=O)O)cc2)Oc2ccc(NS(C)(=O)=O)cc2C1=O | 0 | 0 | 0 | 0 | 0 | 0
CCOc1ccc(-c2nc(CSCC(=O)N3CCN(c4cccc(C(F)(F)F)c4)CC3)c(C)o2)cc1 | 20.6µM | 0 | - | ? | - | 10.3µM
CN(C)c1ccc(/C=C/c2ccnc3ccccc23)c(N)c1 | 0.63µM | 0 | - | ? | - | 0.63µM
COc1ccc(C(C)(NC(C)=O)c2nc(-c3cccc(F)c3)cs2)cc1 (stereo unspecified) | ? | 0 | 0 | 0 | 0 | ?
Cc1cc(C)nc(NC2=N[C@@H]3CCCC[C@H]3N2C(=O)Nc2cc(Cl)cc(Cl)c2)n1 | 0 | 0 | 0 | 0 | 0 | 0
CCN(Cc1ccccc1)C(=O)c1cc(-c2ccc(OC)c(OC)c2)nc2ccccc12 | ? | 0 | 0 | ? | 0 | ?
COc1ccc(S(=O)(=O)N2CCOCC2)cc1NC(=O)CSc1nnnn1C1CC1 | 0 | 0 | 0 | 0 | 0 | 0
CCCn1c(C2CCCN2c2nc(-c3cccc(Br)c3)cs2)nc2ccccc21 (stereo unspecified) | ? | 0 | 0 | ? | 22.4µM | ?
O=C(CN1CCN(C(=O)N2CCOCC2)CC1)Nc1cc(Cl)ccc1Cl | ? | 0 | 0 | 0 | 0 | 13µM
SMILES | TDP1 cell CPT | HepG2 tox | ATXN2 expr inh | TGFb SMAD3 inh | ATXN viability | DT40 TDP1 no CPT
O=C1C(=Cc2ccco2)CCCC1=Cc1ccco1 | 23µM | 0 | 0 | 0 | 0 | ?
CCC(=O)OCCNc1cc(Sc2nc3ccccc3s2)c2nonc2c1[N+](=O)[O-] | 1.64µM | 12.6µM | 6.31µM | 7.94µM | 8.91µM | 2.06µM
O=C(NC1CCCCC1)c1ccc2snnc2c1 | ? | 0 | 0 | 0 | 0 | ?
Cc1ccc(C)c(NC(=O)CN2C(=O)C3(SCC(=O)N3c3ccc(C)c(C)c3)c3ccccc32)c1 (stereo unspecified) | ? | 0 | 0 | 0 | 0 | 18.4µM
O=C(COC(=O)c1cccc(OC(F)F)c1)Nc1cccc(S(=O)(=O)N2CCCC2)c1 | 0 | 0 | 0 | 0 | 0 | 0
Cc1cc2nnc(SCC(=O)N3CCCCCC3)n2c(N)n1 | 0 | 0 | 0 | 0 | 0 | 0
CC1=C(C(=O)N(C)C)CC(CC(=O)NC(c2ccccc2)c2ccccc2)C(=O)N1CCC1=CCCCC1 (stereo unspecified) | ? | 0 | 0 | 0 | 0 | 21µM
COc1ccccc1CNC(=O)CSc1nc(=O)[nH]c2c1CCCC2 | 0 | 0 | - | 0 | - | 0
O=C(c1cccc(-c2ccccc2)c1)N1CC[C@@H](N2CCC(O)CC2)[C@H](O)C1 | 0 | 0 | 0 | 0 | 0 | 0
CC(=O)Nc1ccc(S(=O)(=O)CCC(=O)O)cc1 | 0 | 0 | 0 | 0 | 0 | 0
O=C(NCCc1ccc(Cl)cc1)c1cc(-c2ccc(Cl)cc2)n[nH]1 | ? | 0 | 0 | 0 | 0 | ?
CC(C)n1nnnc1C1c2ccccc2C(=O)N1C1CC1 (stereo unspecified) | 0 | - | 0 | - | 0 | 0
Cc1sc2ncnc(OCC(=O)NC3CCS(=O)(=O)C3)c2c1C (stereo unspecified) | 0 | 0 | - | 0 | 0 | 0
O=c1c(-c2ccc(Cl)cc2)nc2cnc(N3CCNCC3)nc2n1-c1ccccc1 | 4.11µM | - | - | - | - | 4.61µM
Cc1ccc2c(c1)c(C)c(C)n2CC(O)Cn1nc(C)c(Br)c1C (stereo unspecified) | 0 | 15.8µM | ? | ? | ? | ?
COc1ccc(C(CNC(=O)c2cccc(S(=O)(=O)NCc3ccccc3)c2)N2CCOCC2)cc1 (stereo unspecified) | ? | 0 | 0 | 0 | 0 | 20.6µM
COc1ccc(-n2c(=O)c(-c3ccc(Cl)cc3)nc3cnc(N4CCNCC4)nc32)cc1 | 5.17µM | - | - | - | - | 11.6µM
COc1ccc(C=C(NC(=O)c2ccccc2)C(=O)O)cc1OC | 0 | 0 | 0 | 0 | ? | 0
O=C(CCc1nc2ccccc2c(=O)[nH]1)NNC(=O)c1cccc(Cl)c1 | 0 | 0 | 0 | 0 | 0 | 0
CCCCOC(=O)c1ccc(NC(=O)C(=O)NCc2ccccn2)cc1 | 0 | 0 | 0 | 0 | 0 | 0
